From PubChem BioAssay
The list is not random: actives were taken first. Their share in the collection is about 12%.
HP1b chromo inh – inhibitors of HP1-beta chromodomain binding to methylated histone tails; P83916; AlphaScreen HP1-beta / biotin-H3K9me3 peptide binding; Potency, µM (top dose mostly 114 µM), for the others: top-dose activity change, negative = inhibition, actives largely listed as inhibitors; 390,000 compounds, 0.56% hits; also: nearly all actives have a fitted effect of over 70% in size
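AlphaScreen: HP1-beta (50 nM) preformed 30 min with biotin-H3(1-18)K9me3 peptide (50 nM) in PBS pH 7.4, 0.01% Tween-20. Compound added for 30 min at RT, then streptavidin donor/nickel chelate acceptor beads (10 ug/mL) for 30 min.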
BAZ2B block – blocks human BAZ2B | 360,000 compounds, 4.4% hits | AlphaScreen BAZ2B-H3K14Ac peptide displacement | AID 504333 | Q9UIF8 | Potency, µM (doses to about 114 µM), for inactives: at the top dose activity change, negative = inhibition, usual class: inhibitors; also: % is scaled to controls: 0 for no effect and ±100 for the full control effect; nearly all actives have a fitted effect of over 60% in size
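BAZ2B 50 nM plus b-H3(5-23)K14Ac 50 nM, PBS pH 7.4/0.01% Tween-20, 30 min RT; compound added (max 110 uM), 30 min RT; streptavidin donor/Ni-chelate acceptor beads 10 ug/mL final, 20 min dark; AlphaScreen read.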
Sfp inh – inhibitors of Bacillus subtilis Sfp phosphopantetheinyl transferase; Q9F4F7; Biochemical Sfp PPTase activity, qHTS; Potency, µM, for the others: largest response in the series, negative = inhibition, most hits filed as inhibitors; 310,000 compounds, 3.5% hits;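 also: the enzyme is Sfp with the accession as filed and its product quenches rhodamine fluorescence; 0% = enzyme reaction without inhibitor and -100% = no enzyme wells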
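Buffer: 50 mM Hepes-Na pH 7.6, 10 mM MgCl2, 0.01% Nonidet P-40, 0.01% BSA. Enzyme 15 nM, pre-exposed to compound 15 min; substrates then added and fluorescence change tracked over 30 min.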
JMJD2A Tudor inh – JMJD2A Tudor domain (human) inhibition; O75164; AlphaScreen JMJD2A-Tudor / H3K4me3 peptide binding; Potency, µM (top dose mostly 114 µM), for the others: at the highest dose activity change, negative = inhibition, actives largely listed as inhibitors; 390,000 compounds, 4.4% hits; also: % is scaled to controls: 0 for no effect and ±100 for the full control effect; nearly all actives have a fitted effect of over 50% in size
G9a block – blocks human histone lysine methyltransferase G9a; 350,000 compounds, 8.8% hits; Potency, µM (top dose mostly 102 µM), for inactives: top-dose activity, negative = inhibition, usual class: inhibitors; G9a H3K9 monomethylation, AlphaScreen, 2 h; AID 504332; Q96KQ7; also: % is scaled to controls: 0 for no effect and ±100 for the full control effect; nearly all actives have a fitted effect of over 75% in size
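Readings reflect AlphaScreen signal from monomethyl-H3K9 antibody detection. HMT at 20 nM; substrate b-H3K9 500 nM; cofactor SAM 20 uM; 2 h RT reaction; compounds tested as titrations in qHTS with 15 min preincubation.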
PLK1 PBD block – PLK1 (human) polo-box domain binding inhibition; P53350; Plk1 PBD binding of FITC phosphopeptide, fluorescence polarization; Potency, µM, for the others: max response, negative = inhibition, actives largely listed as inhibitors; 360,000 compounds, 2.8% hits; AID 720504; also: series mostly up to about 57 µM; % is scaled to controls: 0 for no effect and ±100 for the full control effect; nearly all actives have a fitted effect of over 65% in size
* = called active by the depositor; ? = inconclusive; . = no result given; [ ] = dose if it differs, or a comment. Calls follow the shape of the dose curve; as a rule, active = well fitted curve in the direction sought with a large enough effect; inconclusive = small, poorly fitted or top-dose-only effect, or another doubt; inactive = no such curve, though single readings can be large; an effect the other way counts as inactive or inconclusive. Potency is read from the fitted curve at half-maximal effect.

SMILES	HP1b chromo inh	BAZ2B block	Sfp inh	JMJD2A Tudor inh	G9a block	PLK1 PBD block
COc1ccc(C(=O)c2sc3nc(-c4ccccc4)ccc3c2N)cc1	130%	11%	-13%	14%	?	-2%
CC(c1ccccc1)N1CCc2[nH]c(=S)[nH]c(=O)c2C1 (centres undefined)	53%	1%	?	-3%	40µM*	-12%
COc1ccc2c(=O)c3c(=O)n(Cc4ccco4)c(-c4ccccc4)nc3oc2c1	6%	-13%	32µM*	-27%	?	-12%
CCSc1nnc(NC(=O)CSc2nnc(Cc3cccn3C)n2CCc2ccccc2)s1	29%	?	-10%	-16%	3%[12.7 µM]	-11%
C/C=C(\C)CN1CCN(c2ccccc2)CC1	8%	?	10%	-16%	50µM*	4%
COc1ccc(C(=O)NCCNc2nc3ccc(C)cc3cc2C#N)cc1	49%	-34%	?	1%	45µM*	1%
Nc1cc(N)nc(SCC(=O)NCc2ccc3c(c2)OCO3)n1	-1%	.	.	-22%	.	6µM*
COc1ccccc1C=NNC(=O)NN=Cc1ccccc1OC	23%	.	.	-30%	.	4%
CC(=O)c1cccc(NC2c3ccccc3C(=O)N2Cc2ccco2)c1 (centres undefined)	48%	-24%	6%	-23%	-6%	-18%
c1ccc(N=Nc2ccc3cccccc2-3)cc1	4µM*	.	.	4µM*	.	-6%
COCCN(CC(=O)NC1CCCCC1)C(=O)CSc1nc2ccccc2o1	26%	-4%	8%	-3%	12%[12.7 µM]	-5%
Cc1ccc(C)c(N2CCN(CCCNC(=O)c3cnn(-c4ccc(F)cc4)c3C3CCN(C(=O)OC(C)(C)C)CC3)CC2)c1	9%	-22%[57.1 µM]	.	?	?	.
CCOC(=O)c1c(-c2ccc(OC)cc2)csc1NC(=O)CSc1nnc(C)c(=O)[nH]1	14%	.	16%	-21%	2%	-22%
COc1ccc(Br)cc1/C=C(\C(=O)O)c1ccc(S(=O)(=O)N2CCCC2)s1	-10%	.	.	89µM*	.	?
COc1ccc(C(=O)NCCc2csc(-c3ccc(Cl)cc3)n2)c(OC)c1	23%[57 µM]	1%	.	-4%	6%[59 µM]	.
O=Cc1cccn1-c1ccc(O)cc1	39%	79µM*	6%	-1%	-20%	2%
COc1ccc(S(=O)(=O)Cc2ccc(C(=O)N3CCN(c4cc(Cl)ccc4C)CC3)o2)cc1	9%	0%	-20%	-23%	25µM*	-11%
Cc1cc(C)c2nc(N3C(=O)C(O)=C(C(=O)c4ccco4)C3c3ccco3)sc2c1 (centres undefined)	-21%	45µM*	-11%	50µM*	?	11µM*
CC(=O)N1CC(O)CC1C(=O)O (centres undefined)	.	.	6%	.	-3%[12.7 µM]	.
COc1ccc2c(c1)CCc1cn[nH]c1-2	7%	-18%	-5%	?	-7%	27µM*
CCOc1ccc(Br)cc1CNc1ccc2c(c1)OCCO2	50µM*	25µM*	0%	28µM*	-138%[59 µM]	-2%
O=[N+]([O-])c1cccc(C(=S)N2CCN(c3ccccc3F)CC2)c1	?	?	-20%	?	20µM*	9.5µM*
Cc1c(NC(=O)c2ccco2)cccc1-c1nc2cccnc2s1	22%	4%	?	?	14µM*	-18%
CCOc1ccc(-c2nnc3ccc(SCC(=O)Nc4nc5ccccc5s4)nn23)cc1	40%	6%	?	-9%	-13%	0%
O=C(c1ccco1)[C@@H]1[C@@H]2C(=O)N(c3ccc(F)cc3)C(=O)[C@@H]2[C@H]2C=Cc3ccccc3N21	-26%	-37%	50µM*	?	6.3µM*	?
SMILES	HP1b chromo inh	BAZ2B block	Sfp inh	JMJD2A Tudor inh	G9a block	PLK1 PBD block
CCN(C(=O)CSc1nc2ccccc2n1Cc1ccc(C(=O)OC)cc1)c1ccccc1	0%	-37%	.	-29%	-30%[12.7 µM]	.
CC(C)(C)[C@H]1COC(=O)[C@H](NC(=O)OCC2c3ccccc3-c3ccccc32)C/C=C\C[C@@H](CC(=O)N(CCO)Cc2ccccc2)C(=O)N1	22%	.	.	-24%	.	-9%
CSc1ccc(CNC(=O)c2ccc3c(c2)N(C)C(=O)C2CCCCN32)cc1 (centres undefined)	8%[57 µM]	-21%	.	-24%	-26%[59 µM]	.
O=C(Nc1ccc(Cl)cc1)C1CCN(S(=O)(=O)c2ccc(Br)s2)CC1	31%	1%	.	-2%	0%[59 µM]	.
CCc1ccc2[nH]c(C(=O)Nc3ccc(F)cc3Br)cc2c1	9%	-18%	56µM*	-27%	45µM*	-5%
O=C(NNS(=O)(=O)c1ccc2ccccc2c1)c1cccnc1	10%	0%	2%	7.9µM*	-16%[59 µM]	0%
COc1ccc(CCn2c(-c3ccco3)nc3nc4ccccc4nc32)cc1	22%	15%	35µM*	-8%	-39%[12.7 µM]	-7%
CSc1cccc(NC(=O)C2C3C=CC4(O3)C2C(=O)N(CCCN2CCOCC2)C4C(=O)NC2CCCCC2)c1 (centres undefined)	-9%	-21%	-5%	-17%	45µM*	-14%
CCCCc1ccc(NC(=S)Nc2ccc(Nc3ccc(OC)cc3)cc2)cc1	?	14µM*	?	28µM*	13µM*	15µM*
CCC/C(=N\NC(=O)c1ccc(OC)c(OC)c1)c1ccccc1	45%	.	8%	7%	79µM*	4%
N#Cc1c(Nc2ccccc2)sc(C(=O)c2ccccc2)c1N	-25%	?	-18%	?	10µM*	-16%
Cc1ccc(N=Nc2c(N)[nH]n3c(=O)cc(-c4ccccc4)nc23)cc1	?	4%[57.1 µM]	7%	?	?	?
CC[C@H](C)[C@H](NC(=O)CNC(=O)[C@H](CCCNC(=N)N)NC(=O)CNC(=O)[C@@H](NC(=O)[C@H](Cc1ccc(O)cc1)NC(=O)[C@H](Cc1c[nH]c2ccccc12)NC(=O)[C@H](C)NC(=O)[C@@H]1CCCN1C(=O)[C@H](CC(N)=O)NC(=O)[C@@H](NC(=O)[C@H](CC(=O)O)NC(=O)[C@@H]1CCCN1C(=O)[C@@H](N)[C@@H](C)O)[C@@H](C)CC)[C@@H](C)O)C(=O)N[C@@H](CCCNC(=N)N)C(=O)N1CCC[C@H]1C(=O)N[C@H](C(=O)NCC(=O)N[C@@H](CCCNC(=N)N)C(=O)N[C@@H](Cc1ccccc1)C(N)=O)C(C)C	.	.	13%	.	.	.
COc1cccc(NC(=O)c2sc3nc(C)c(C(=O)Nc4ccc(C)cc4C)c(-c4cccs4)c3c2N)c1	92%	12%	.	10%	?	.
O=C(COc1ccc(Cl)cc1)Nc1ccccc1Cl	35%	18%	7%	17%	.	-7%
CC(=O)NC1CC2CCCC(C1)N2C(=O)Nc1cccc(C(C)=O)c1 (centres undefined)	19%	.	.	-1%	.	-13%
CC(=O)NN1C(=O)/C(=C\c2ccc(C)cc2)SC1=S	22%	-4%	10%	-3%	15%[59 µM]	-3%
O=C(Nc1ccc(F)cc1)Nc1csc2ccccc12	29%	0%	?	-10%	?	-1%
CCOC(=O)CSc1n[nH]c(=S)s1	?	?	?	?	.	27µM*
